Results reported in PubChem BioAssay (NCI).
About 83,000 compounds went through this panel and 20% of them were active in at least one assay; those are over-represented in the sample as a whole.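 Activity criterion: percent growth below 10, measured after cells in 96-well plates were exposed to a single compound concentration for 48 hours.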 Unmarked numbers belong to inactive results. Activity calls are given as the source filed them.

System: MDA-MB-468 breast
Assay: NCI-60 one-dose screen, 48 h (100 = growth as untreated, 0 = no growth, -100 = all killed)
Conditions: 10 µM unless noted

| Compound | growth |
| --- | --- |
| COc1cc(/C=C/C(=O)c2nc3cc(F)ccc3nc2C)cc(OC)c1OC | 23.6% |
| COc1cnc2c(c1)C(=O)c1c-2n(CCCNCCN2CCOCC2)c(=O)c2cc([N+](=O)[O-])ccc12 | -27% (active) |
| CC(=O)Nc1cccc(Nc2nc(N[C@H](C)c3ccccc3)c3ccccc3n2)c1 | 6.66% (active) |
| COc1cc(OC)cc(C2CC(=O)Nc3c2c(C)nn3-c2nc3ccccc3[nH]2)c1 (centres undefined) | 46.6% |
| Nc1ccn(C2O[C@H](CO)[C@@H](O)[C@H]2O)c(=O)n1 (some centres undefined) | 96.8% |
| CCOC(=O)c1nn(-c2ccc(S(N)(=O)=O)cc2)c2nc(C)cc(=O)n12 | 99% |
| CSc1nc(NCCO)c(C#N)c(-c2cccc(N)c2)n1 | 116% |
| COc1ccc(-c2cc3c4c(nc5ccccc5c4c2)CC(c2cc(OC)c(OC)c(OC)c2)O3)cc1 (centres undefined) | 26.6% |
| CCN(C)c1ccccc1 | 113% |
| CCSc1ccc(C2C(Br)C(=O)N2c2cc(OC)c(OC)c(OC)c2)cc1 (centres undefined) | 27.7% |
| N#Cc1ccc(OC(=O)Nc2c(Cl)cc(Cl)cc2Cl)cc1 | 97% |
| CCC(=O)Nc1cc(Nc2cc(NC3CC3)n3ncc(C#N)c3n2)ccc1C | 1.64% (active) |
| Nc1c(C(=O)Nc2cccc3ccccc23)sc2nc3c(cc12)C(=O)CCC3 | 50% |
| CC(=O)Oc1cc(OC(C)=O)c2ccccc2c1OC(C)=O | 72.7% |
| COc1ccccc1CNCCCN1C(=O)c2ccc3c4c(ccc(c24)C1=O)C(=O)N(CCCNCCCCNCCCCN)C3=O | -47% (active) |
| O=C1c2cccc3c(-c4ccc5c(c4)ncn5C4CCCCC4)ccc(c23)C(=O)N1c1nc2ccccc2s1 | 92% |
| COc1ccc(/C=C(\C#N)C(=O)N2c3ccccc3Sc3ccc(SC)cc32)cc1F | 72.3% |
| C=C1CC[C@@H]2[C@](C)(COC(C)=O)[C@H](OC(C)=O)CC[C@@]2(C)[C@@H]1C/C=C1/C(=O)OC[C@H]1OC(C)=O | 7.98% (active) |
| Clc1cccc(Cl)c1Nc1ccc2nnc(-c3ccncc3)n2n1 | 104% |
| CC12CCC(/C(=C/NNc3ccc([N+](=O)[O-])cc3[N+](=O)[O-])C1=O)C2(C)C (centres undefined) | 45% |

| Compound | growth |
| --- | --- |
| N#Cc1c(-c2ccc(O)cc2)c2c(N)nn(-c3ccccc3)c2[nH]c1=O | 111% |
| c1ccc(CP(Cc2ccccc2)c2ccccc2)cc1 | 98.6% |
| O=c1oc2ccccc2cc1-c1csc(N/N=C/c2cc3ccccc3nc2Cl)n1 | 105% |
| CCOC(=O)c1cnc2c(OC)ccc(OC)c2c1Cl | 113% |
| O[C@H]1CO[C@H]2[C@@H]1OC[C@@H]2Oc1ccc(Nc2ccnc(Nc3ccc(O[C@H]4CO[C@H]5[C@@H]4OC[C@@H]5O)c(Cl)c3)n2)cc1Cl | -7.19% (active) |
| CCCCCCCCn1ccc2cc(NC(=O)Cn3cc(CN4CCCCCC4)nn3)ccc21 | -67.2% (active) |
| COc1cc(CNC(=O)CCCC/C=C/C(C)C)ccc1OCc1nnc(Nc2ccc([N+](=O)[O-])cc2)o1 | 53.7% |
| N#Cc1c(-c2ccc(Cl)cc2)nc(N/N=C/c2cccc(Br)c2)nc1N1CCOCC1 | 76.7% |
| COc1ccc(OC)c(/C=C2\Oc3cc(O)ccc3C2=O)c1 | 102% |
| Cc1ccccc1C1N=C2Oc3ccccc3C=C2C(=O)N1 (centres undefined) | 21.8% |
| CC(=O)Cc1ccc(-c2ccccc2)cc1 | 93.7% |
| CCC(=C(c1ccc(OCCN2CCCCC2)cc1)c1ccc(OCCN2CCCCC2)cc1)c1ccc(Cl)cc1 | -77% (active) |
| c1ccc([P+](CCCc2n(Cc3ccc4ccccc4c3)c3ccccc3[n+]2Cc2ccc3ccccc3c2)(c2ccccc2)c2ccccc2)cc1 | 34.5% |
| COc1cc2oc(-c3ccc(NC(=O)c4ccccc4)cc3)cc(=O)c2c(OC)c1OC | 96.5% |
| O=C(Nc1cccc(-n2cc(-c3ccncc3)c(-c3ccc(Cl)c(O)c3)n2)c1)Nc1ccc(Cl)c(Cl)c1 | 2.25% (active) |
| C[C@H](C(=O)N(CCc1ccc(Cl)c(Cl)c1)Cc1cncs1)[C@@H]1CC[C@H](C[C@H](C)n2cc(CN3CCC(c4ccc(Cl)cc4)CC3)nn2)O1 | 90.3% |
| Cc1nc2sc(C(=O)Nc3ccccc3)c(N)c2cc1C(=O)c1ccc(C(F)(F)F)cc1 | 107% |
| Cc1cccc(C)c1NC(=O)Nc1ccccc1 | 77.6% |
| CC(=O)Nc1nc(C)c(C(=O)N/N=C/N2CCCCC2)s1 | 101% |
